For 27 compounds, composite z-score results are on record in PubChem BioAssay.

In this test the test system is Human papillomavirus type 1a E7 protein (residues 1-88). The experiment in a line: HPV1a E7 small-molecule binders, primary screen, biochemical, small-molecule microarray, residues 1-88, 635 nm (AID 1129). The conditions noted are these: small-molecule microarray binding, fluorescence 635 nm; higher = more signal.
In turn, `O=[N+]([O-])c1ccc(C[n+]2ccc3ccc(O)cc3c2)o1` had a composite z-score of 0.275.
Then `O=C1O[C@@H](c2ccccc2)[C@@H](c2ccccc2)N2[C@@H](c3ccccc3OCCO)[C@]3(C(=O)Nc4ccc(C#CC5=CCCCC5)cc43)[C@@H](C(=O)O)[C@H]12`, with 1.19; and `CCC#CCN(Cc1ccccc1Br)[C@H](/C=C/c1ccccc1)[C@@H](O)Cc1ccccc1`, with -0.518; and `COCCOC(=O)N1C(=O)[C@@]2(c3cc(C#CC4(O)CCCCCC4)ccc31)[C@H](C(=O)N1CCCCCCC1)[C@H]1C(=O)O[C@H](c3ccccc3)[C@H](c3ccccc3)N1[C@@H]2c1ccc(O)cc1`, with 1.22.
As for `C[N+](C)(C)CCCCNC(=O)[C@@H]1C[C@@H]2C(=O)N3CCC[C@H]3C(=O)N2[C@@H]1c1cccc(OCCO)c1`, the figure is 0.143.
As for `C=CCN1C(=O)[C@]2(O[C@H](CCn3cc(CCO)nn3)[C@@H]([Si](C)(C)c3ccc(OC)cc3)[C@@H]2C)c2cc(NC(=O)c3ccc(OC)cc3)ccc21`, the figure is 1.14; as for `CO[C@H]1COC(=O)[C@@H](Cc2ccccc2)NC(=O)[C@@H](C)COC(=O)CC=C[C@@H]1C`, -0.0865.
On to `O=C1C2C=CC(C(O)c3ccccc3)N(n3cnnc3)C2C(=O)N1Cc1ccccc1` (configuration not stated), for which the composite z-score is 0.561.
Then `C=C(COC)/C(=C/C[C@@H](OC(=O)c1ccncc1)c1ccc(OCCO)cc1)c1cc(C(=O)OC)ccc1OC`, with 1.21; and `O=C1C[C@@](C(=O)NCCN2CCOCC2)(c2ccc([N+](=O)[O-])cc2)[C@@H](c2ccc(CO)cc2)N1C1CCCCC1`, with 0.666.
The compound `COc1ccc(NN2C(C(O)c3cc(OC)c(OC)c(OC)c3)C=CC3C(=O)N(C4CCCCC4)C(=O)C32)cc1` (configuration not stated) displayed a composite z-score of 1.21.
With `C=C(C)[C@@H]1CC=C(C(O)C2C=CC3C(=O)NC(=O)C3N2Nc2ccccn2)CC1` (some centres not stated), the composite z-score came to 1.15.
`O=C1OCCC/C=C\[C@H]2OC34C=CCN(CCN5CCOCC5)C(=O)[C@H]3N(CCCCCO)C(=O)[C@@H]4C12` (some centres not stated) registered a composite z-score of -2.02.
The compound `NC(=O)NCC#Cc1ccc2c(c1)[C@]1(C(=O)N2)[C@H](C(N)=O)[C@H]2C(=O)O[C@H](c3ccccc3)[C@H](c3ccccc3)N2[C@@H]1c1ccccc1OCCO` registered a composite z-score of 1.01.
In the case of `COc1ccc([Si](C)(C)[C@H]2[C@H](CCO)O[C@@]3(C(=O)N(Cc4ccccc4)c4ccc(N5C(=O)c6cccc7cccc5c67)cc43)[C@@H]2C)cc1`, the composite z-score is -0.333.
As for `CN(C)c1ccc(C(O)C2C=CC3C(=O)NC(=O)C3N2Nc2ccc(Cl)cc2Cl)cc1` (configuration not stated), the figure is 1.14; as for `COC(=O)C(CC#Cc1ccc2c(c1)[C@]1(C(=O)N2)[C@H](C(=O)N2CCCCCCC2)[C@H]2C(=O)O[C@H](c3ccccc3)[C@H](c3ccccc3)N2[C@@H]1c1ccc(O)cc1)C(=O)OC`, -1.54.
Then `C=CCNC(=O)[C@@H]1[C@H]2C(=O)O[C@H](c3ccccc3)[C@H](c3ccccc3)N2[C@H](c2ccc(OCCO)cc2)[C@@]12C(=O)N(C(=O)OCCOC)c1ccc(C#CC3(O)CCCCCC3)cc12`, with 1.2; and `CC(C)[Si]1(C(C)C)O[C@@H](c2ccccc2)c2cc(C3CC3)nc(-c3ccc(Oc4ccccc4)cc3)c21`, with -0.889; and `[N-]=[N+]=NCc1ccccc1C[C@]1(C(=O)N2CCCCC2)N=C(c2ccc(OCCCO)cc2)O[C@H]1c1ccccc1CN=[N+]=[N-]`, with 1.21.
As for `Cc1ccc(N2C(=O)c3ccccc3[C@@H](C(=O)NCC(F)(F)F)[C@@H]2c2ccc(CO)cc2)nc1`, the figure is -2.06.
With `CC(C)N1CC=CC23O[C@@H]4/C=C\CCCOC(=O)C4[C@H]2C(=O)N(CCO)[C@@H]3C1=O` (some centres not stated), the composite z-score is -0.328.
Compound `O=C(NCC(F)(F)F)[C@@H]1c2ccccc2C(=O)N(Cc2ccccc2Cl)[C@H]1c1ccc(CO)cc1` displayed a composite z-score of -0.778.
`C=CCNC(=O)[C@H]1[C@@H]2C(=O)O[C@@H](c3ccccc3)[C@@H](c3ccccc3)N2[C@@H](c2ccccc2OCCO)[C@]12C(=O)N(C(=O)OCCOC)c1ccc(C#CCC(C(=O)OC)C(=O)OC)cc12` showed a composite z-score of 1.2.
Then `C[C@@H]1C=CCC(=O)OC[C@H]2O[C@@H](C=C[C@@H]2O)[C@H](C)C=CCC(=O)OC[C@H]2O[C@H]1C=C[C@@H]2O`, with -0.145.
As for `Cc1ccc(S[C@]2(C(=O)NCCN3CCOCC3)CC(=O)N(C3Cc4ccccc4C3)[C@@H]2c2ccc(CO)cc2I)cc1`, the composite z-score was -0.521.
As for `CC(C)CNC(=O)[C@@]1(C)c2ccccc2C(=O)N(Cc2ccc(OC(F)(F)F)cc2)[C@H]1c1ccc(CO)cc1`, the figure is 0.325.
